MazF activator – MazEF (E. coli) toxin RNase activation; P0AE70; FAM/BHQ RNA-DNA oligo cleavage fluorescence, 5 h; activation, % at 20 µM; 350,000 compounds, 0.32% hits; in the data active means activation above about 50%
Anthrax LF prot – blocks Bacillus anthracis lethal factor protease. P15917. multiplex microsphere protease cleavage assay, LF. inhibition, % at 10 µM. 360,000 compounds, 0.12% hits; further: plate controls were buffer without enzyme for full effect and enzyme alone for no effect
PriA SSB inh – inhibitors of Klebsiella pneumoniae PriA binding to SSB C-terminal tail; AlphaScreen SSBct-PriA binding, biotinylated peptide; inhibition, % at 33 µM; 430,000 compounds, 0.6% hits; AID 1272365; in the data active means inhibition mostly above about 37%, no sharp cut-off; inactive means mostly below about 20%;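 further: plate controls were negative control peptide for no effect and reference peptide for full effect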
Bead autofluor – counter-screen for toxin protease inhibitors: compound fluorescence; fluorescence intensity (concentration not given with the values); 360,000 compounds, 3.1% hits; compound autofluorescence counterscreen, microsphere flow cytometry; active compounds read high; in the data active means fluorescence intensity above about 16000; inconclusive means no clear call, values can overlap the other calls
BoNT-F LC inh – blocks Botulinum neurotoxin F light chain protease; inhibition, % at 10 µM; AID 588497; 360,000 compounds, 0.22% hits; Multiplex microsphere protease cleavage assay, flow cytometry; in the data active means inhibition above about 35%, passing the limit was not always enough; inconclusive means no clear call, values can overlap the other calls; further: plate controls were buffer without enzyme for full effect and enzyme alone for no effect
BoNT-A LC inh2 – BoNT A light chain protease inhibition; multiplex microsphere protease substrate cleavage, flow cytometry; inhibition, % at 10 µM; 360,000 compounds, 0.17% hits; further: plate controls were buffer without enzyme for full effect and enzyme alone for no effect
An asterisk follows results filed as active; u = inconclusive; x = no result given. In the library only some 3.3% were active in any assay of this set; here they are far more common. Unless noted, no stated cut-off is given here; in the data, active means inhibition above about 30%; inconclusive means no clear call, values can overlap the other calls; inactive means below that.

SMILES | MazF activator | Anthrax LF prot | PriA SSB inh | Bead autofluor | BoNT-F LC inh | BoNT-A LC inh2
COc1cc(C)c(CN2CCSCC2)cc1C | 4 | -8 | -17 | 3976 | -35 | -3
Clc1ccccc1Nc1ncnc2c1nnn2Cc1ccccc1 | 9 | -5 | 2 | 16216* | -2 | u
CCC(c1nnnn1CCOC)N(Cc1cc2cc(C)c(C)cc2[nH]c1=O)CC1CCCO1 (configuration not stated) | 10 | -2 | -8 | 15328 | -2 | 3
Oc1ccccc1-c1n[nH]c(-c2ccccc2O)n1 | 10 | 2 | -9 | 4299 | 5 | 0
CCOc1ccc(N/C=C/C(=O)c2ccc(C)cc2)c([N+](=O)[O-])c1 | 39 | 1 | x | 2449 | 2 | 0
CCOc1ccc(-c2c[n+](=O)c3c(n2[O-])CCCC3)c(OCC)c1 | 4 | 0 | -17 | 19889* | -6 | -1
O=C(Nc1nccs1)[C@@H]1CCCN1C(=O)c1cccs1 | 4 | -2 | -10 | 4684 | 2 | 0
O=C(Cc1nnc(-c2cnccn2)o1)NCc1ccc(F)cc1Cl | x | x | -3 | x | x | x
COc1cc2c(c(OC)c1)C(c1cccc(OC)c1OC)CC(=O)N2 (configuration not stated) | 7 | 5 | 115* | 6273 | -3 | 0
O=C(NCCNCc1ccccn1)c1ccco1 | 0 | -1 | 20 | 2262 | 1 | -1
O=C(c1cccc(C(F)(F)F)c1)N1CCC(O)(CS(=O)(=O)Cc2ccc(Cl)cc2)CC1 | -5 | -3 | 2 | 17295* | -8 | -3
CC(C)CS(=O)(=O)C1CN(C(=O)c2cccc3ccccc23)C1 | x | x | -25 | x | x | x
CC(=O)c1cc2c(C)c(C(=O)c3ccccc3)oc2cc1O | 89* | 0 | -24 | 2923 | -4 | 0
COc1cc(C(C[N+](=O)[O-])c2c(C)[nH]c3ccccc23)cc(OC)c1OC (configuration not stated) | 2 | -2 | -10 | 21574* | -3 | 0
COc1ccc(C(C)=NNC(=O)CNC(=O)CCc2ccccc2)c(OC)c1 | x | x | -3 | x | x | x
Cc1noc(C)c1CSCC(=O)N1CCN(c2ccc(F)cc2)CC1 | -14 | -3 | -5 | 16984* | -2 | 0
Cc1cc2oc(=O)cc(Cn3ccnc3)c2cc1C | 8 | -3 | -4 | 16965* | -4 | -2
CCOc1ccc(S(=O)(=O)Nc2ccc3c(c2)CN(S(=O)(=O)CC)CC3)cc1C | x | x | 1 | x | x | x
Cc1noc(C)c1C(=O)OCC(=O)c1cc(C)n(Cc2ccccc2Cl)c1C | 2 | -17 | 1 | 22970* | -4 | -2
C/C(=N/O)c1ccc2c3ccccc3n(C)c2c1 | x | x | -13 | x | x | x
O=C1NC2(CCNCC2)N=C1c1ccc(F)cc1 | x | x | 3 | x | x | x
O=C(O)c1cncc2c1NCCC2 | x | x | -5 | x | x | x
COc1ccc(C2OC(=O)CC2C(=O)NC2CCCC(C)C2C)cc1OC (configuration not stated) | 1 | 6 | -15 | 9223 | 6 | 0
Cn1cccc1C(=O)Nc1nc(-c2ccccn2)cs1 | 8 | -4 | 85* | 9145 | -16 | 1
O=C(COc1ccccc1)NC(Cc1c[nH]c2ccccc12)C(=O)O (configuration not stated) | -1 | -5 | -8 | 16391* | 0 | 0
SMILES | MazF activator | Anthrax LF prot | PriA SSB inh | Bead autofluor | BoNT-F LC inh | BoNT-A LC inh2
O=C(NCCCc1ccccc1)Nc1cc(N2CCN(c3ccccc3)CC2)ncn1 | x | x | 0 | x | x | x
CN(CC(=O)Nc1ccccc1Cl)CC(=O)N(C)c1c(N)n(Cc2ccccc2)c(=O)[nH]c1=O | 0 | -4 | 5 | 4057 | 1 | 0
Cc1onc(-c2ccccc2Cl)c1C(=O)Nc1nnc(-c2cccs2)o1 | x | x | 38* | x | x | x
COCCNC(=O)COC(=O)/C=C/c1cnc2ccccc2n1 | -2 | -9 | -7 | 17342* | 9 | 8
Cc1n[nH]c(=O)nc1NC(C)c1ccccc1 (configuration not stated) | 5 | 2 | -10 | 22579* | 2 | 3
Cc1cccc[n+]1CC(=O)Nc1ccccc1 | 2 | 15 | -2 | 4187 | 37* | 1
CCCN1CCCc2cc(CCNC(=O)C(=O)Nc3ccc(OC)c(OC)c3)ccc21 | x | x | 44 | x | x | x
COCCN(Cc1ccoc1)C(=O)c1ccc(C(=O)OC)cc1 | x | x | 3 | x | x | x
C/C(=N\Nc1nc2ccccc2[nH]1)c1ccc2c(c1)OCCO2 | 16 | -4 | x | 4255 | -18 | 0
Cc1nc(C)c(C(=O)N2CCC[C@H](Cc3nc(-c4ccccc4C)no3)C2)s1 | x | x | -8 | x | x | x
CC(=O)N1CCN(c2ccc(N=Cc3c(O)n(Cc4ccccc4)c(=O)[nH]c3=O)cc2)CC1 | 77* | 2 | 0 | 3094 | 3 | 0
CCOC(=O)N1CCN(C(=O)CN(Cc2ccc(Cl)cc2)S(=O)(=O)c2ccc(C)cc2)CC1 | -7 | -2 | -11 | 24719* | -6 | -4
Cn1cccc1C(CNS(=O)(=O)c1ccc(C(C)(C)C)cc1)N1CCCC1 (configuration not stated) | x | x | 10 | x | x | x
Cc1cc(NC(=O)COC(=O)c2cccc(OCc3ccccc3)c2)no1 | -4 | 0 | -15 | 20597* | -2 | -1
O=C(c1ccc(C(=O)N2CCCc3ccccc32)s1)N1CCCc2ccccc21 | -2 | 3 | 21 | 9169 | 2 | 0
C=CCN1C(=O)C(Cc2ccccc2)S/C1=N/N=C/c1cccs1 (configuration not stated) | -22 | 1 | x | 4601 | -13 | -1
COc1ccc(CC(C(=O)Nc2cc(C)ccc2C)/C(N)=N/O)cc1 (configuration not stated) | 12 | -2 | x | 16939* | -1 | -1
COCCNC(=O)CSc1nc2nc(C)cc(C)n2n1 | 12 | -1 | -8 | 22346* | 4 | 2
C=CCN(c1ccccc1OC)S(=O)(=O)c1cccc(C(=O)NCC(c2ccc(OC)cc2)N2CCCC2)c1 (configuration not stated) | -31 | -9 | 6 | 23106* | -1 | -4
COC(=O)c1ccc2c(=O)n(Cc3ccc(F)cc3)c(N(Cc3ccco3)C3CCCC3)nc2c1 | x | x | -9 | x | x | x
NS(=O)(=O)c1ccc(CNC(=O)/C=C/c2cccc([N+](=O)[O-])c2)cc1 | 7 | -23 | -6 | 19057* | -66 | -16
CCN(CCCn1c(SCC#N)nc2ccccc2c1=O)c1ccccc1 | -4 | -16 | 9 | 19328* | 0 | 2
Cc1ccc(-c2ccc(/C=C/C(=O)c3ccccc3)o2)cc1 | -22 | 19 | 1 | 2633 | 7 | 44*
O=C(COC(=O)c1ccc2ccccc2n1)Nc1ncc(C(F)(F)F)cc1Cl | 1 | 3 | -6 | 22793* | 2 | -1
CCOC(=O)c1ccc(NC(=S)NCCCN2CCCCC2)cc1 | 0 | 0 | 11 | 22858* | 0 | u
COc1ccccc1-n1cnnc1SCC(=O)c1cc(C)n(Cc2cccs2)c1C | -1 | -1 | 23 | 17083* | -1 | -1
CC(C)CCNS(=O)(=O)c1ccc2c(c1)C(O)c1cc(S(=O)(=O)NCCC(C)C)ccc1-2 | x | x | -4 | x | x | x
Clc1ccc(Nc2ncn[nH]2)cc1 | -6 | 1 | -12 | 23107* | -2 | 0
